The source of these data is PubChem BioAssay (Tox21).

SMILES strings stand for the structures. Results filed as inconclusive are left out. Activity calls are given as the source filed them. Unless noted, calls follow the shape of the dose curve; as a rule, active = well fitted curve in the direction sought with a large enough effect in the repeat runs; inconclusive = weak or mixed curves; inactive = no such curve, though single readings can be large; an effect the other way counts as inactive or inconclusive.

A short description of assay [1]: A CellTox Green Cytotoxicity Assay to monitor cytotoxicity in HepG2 cells - 0 hour (AID 1224882). Also: nearly all actives have a fitted effect of over 35% in size. The method, boiled down:
(§1)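 Real-time, homogeneous cytotoxicity readout: dead-cell DNA staining by CellTox Green in HepG2 monolayers, fluorescence measured at timed intervals up to 40 h of continuous compound exposure.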

Assay [2] can be described thus: A CellTox Green Cytotoxicity Assay to monitor cytotoxicity in HepG2 cells - 32 hour (AID 1224883). Also: nearly all actives have a fitted effect of over 50% in size. Also: potency is read from the fitted curve at half-maximal effect. The method, boiled down: as §1
The nature of assay [3]: qHTS RealTime-Glo MT Cell Viability Assay in HepG2 cells - 16 hour (AID 1224885). Also: nearly all actives have a fitted effect of over 50% in size. Also: potency is read from the fitted curve at half-maximal effect. The method, boiled down:
(§2)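 qHTS, HepG2, 600 cells/well, RealTime-Glo (NanoLuc + prosubstrate) added with cells; 5 h preincubation; DMSO compound addition; 37 C; luminescence at 0/8/16/24/32/40 h.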
For orientation: qHTS replaces the single test concentration by a dilution series.

Assay [4] can be described thus: qHTS RealTime-Glo MT Cell Viability Assay in HEK293 cells - 24 hour (AID 1224886). Also: nearly all actives have a fitted effect of over 50% in size. Also: potency is read from the fitted curve at half-maximal effect. The method, boiled down: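 Assay medium contained NanoLuc luciferase plus cell-permeant prosubstrate, added with HEK293 cells at 600 cells/well. After 5 h at 37 C/5% CO2 compounds were added; plates stayed at 37 C for 40 h with serial luminescence reads.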
Assay [5] in a line: qHTS RealTime-Glo MT Cell Viability Assay in HEK293 cells - 8 hour (AID 1224887). Also: nearly all actives have a fitted effect of over 50% in size. Also: potency is read from the fitted curve at half-maximal effect. The method, boiled down:
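Nonlytic bioluminescent viability monitoring. HEK293 at 600 cells/well with reagent; 5 h settle; compound transfer by pintool; plates held at 37 C and read at set time points.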

Assay [6] is described as follows: qHTS RealTime-Glo MT Cell Viability Assay in HepG2 cells - 0 hour (AID 1224889). Also: nearly all actives have a fitted effect of over 50% in size. Also: potency is read from the fitted curve at half-maximal effect. In outline:
as §2

The nature of assay [7]: A CellTox Green Cytotoxicity Assay to monitor cytotoxicity in HepG2 cells - 8 hour (AID 1224890). Also: nearly all actives have a fitted effect of over 45% in size. Also: potency is read from the fitted curve at half-maximal effect. The method, boiled down:
as §1

Assay [8] is described as follows: qHTS assay to identify small molecule antagonists of the estrogen receptor alpha (ER-alpha) signaling pathway using the BG1 cell line in the presence of 0.1 nM 17-beta-estradiol - cell viability counter screen (AID 1259241). Also: nearly all actives have a fitted effect of over 40% in size. The method, boiled down:
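The cell line endogenously expresses full-length ER-alpha and carries four EREs driving luciferase. Cells are cultured 5 days hormone-free, treated 22 hr with compounds and 0.1 nM estradiol, then viability is read by fluorescence.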

The nature of assay [9]: qHTS assay to identify small molecule antagonists of the androgen receptor (AR) signaling pathway using the MDA cell line in the presence of 0.5 nM R1881 - cell viability counter screen (AID 1259242). Also: nearly all actives have a fitted effect of over 45% in size. Also: potency is read from the fitted curve at half-maximal effect. In outline:
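Cytotoxicity toward MDA-kb2 cells is measured by CellTiter-Fluor live-cell protease fluorescence after 16 hr compound exposure at 37C in the presence of 0.5 nM R1881 stimulator.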

The target of assay [10] is Estrogen receptor (Homo sapiens) (UniProt P03372). The assay is described as follows: qHTS assay to identify small molecule antagonists of the estrogen receptor alpha (ER-alpha) signaling pathway using the BG1 cell line in the presence of 0.1 nM 17-beta-estradiol (AID 1259244). Also: nearly all actives have a fitted effect of over 50% in size. The method, boiled down: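 After 5 days in hormone-depleted medium (charcoal-stripped serum, no phenol red), VM7Luc4E2 cells were seeded, incubated 24 h, then co-treated with compound and 0.1 nM (final) estradiol for 22 h before luminescence detection.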

A short description of assay [11]: qHTS assay to identify small molecule HDAC inhibitors (AID 1259364). Also: top concentration of the series differs between compounds; nearly all actives have a fitted effect of over 45% in size. The method, boiled down: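 Homogeneous cell-based luminescent assay of endogenous class I/II HDAC activity; HCT-116 cells, 2 h compound exposure, 30 min HDAC-Glo development at RT.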
Assay [12] can be described thus: qHTS assay to identify small molecule HDAC inhibitors - cell viability counter screen (AID 1259365). In outline: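 Viability readout: CellTiter-Glo luminescence. Wild-type HCT-116 cells, 2hr compound treatment following overnight attachment at 37 C.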
The nature of assay [13]: qHTS assay to identify small molecule agonists of the sonic hedgehog signaling (Shh) pathway - cell viability counter screen (AID 1259366). Also: nearly all actives have a fitted effect of over 50% in size. The method, boiled down:
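Viability measured fluorometrically (CellTiter-Fluor, 1hr, 37C) in 3T3 Gli1-Luc reporter cells after 23hr compound exposure within a 24hr incubation at 37C/5% CO2.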

Assay [14] can be described thus: qHTS assay to identify small molecule antagonists of the sonic hedgehog signaling (Shh) pathway - cell viability counter screen (AID 1259367). Also: nearly all actives have a fitted effect of over 55% in size. Also: potency is read from the fitted curve at half-maximal effect. In outline:
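NIH/3T3-derived Gli1-Luc reporter cells (2,000 per well) rested 4 hr at 37 C, then received DMSO compounds plus conditioned medium. After 23 hr of treatment, CellTiter-Fluor was added for 1 hr at 37C and fluorescence read.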

Assay [15] can be described thus: qHTS assay to identify small molecule agonists of the sonic hedgehog signaling (Shh) pathway (AID 1259368; calls by dose curve;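 also: NIH/3T3-derived 3T3Gli1-Luc cells carrying a stable Gli1-driven firefly luciferase reporter; series mostly up to about 92 µM; nearly all actives have a fitted effect of over 15% in size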). In outline:
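Steps: seed 3T3 Gli1-Luc cells, incubate 4 hr at 37 C, pin-transfer compounds in DMSO alongside a positive control, incubate 24 hr, add luciferase detection reagent, wait 30 min at room temperature, read luminescence.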

Assay [16] in a line: qHTS assay to identify small molecule antagonists of the sonic hedgehog signaling (Shh) pathway (AID 1259369; calls by dose curve; also: nearly all actives have a fitted effect of over 45% in size; also: potency is read from the fitted curve at half-maximal effect). The method, boiled down:
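Inhibition of Shh signalling is measured as reduced Gli1-response-element firefly luciferase output in an NIH/3T3-derived stable reporter clone stimulated with conditioned medium for 24hr.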

Assay [17] concerns the target Androgen receptor (Homo sapiens) (UniProt P10275). Put plainly: qHTS assay to identify small molecule antagonists of the androgen receptor (AR) signaling pathway using the MDA cell line in the presence of 0.5 nM R1881 (AID 1259243). Also: nearly all actives have a fitted effect of over 50% in size. Also: potency is read from the fitted curve at half-maximal effect. In outline:
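Steps: seed MDA-kb2 cells, incubate 5 hr at 37C; pin-transfer compounds in DMSO; add R1881 to 0.5 nM final; incubate 16 hr; add ONE-Glo, wait 30 min at room temperature; read luminescence.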

Assay [18] is described as follows: A CellTox Green Cytotoxicity Assay to monitor cytotoxicity in HEK293 cells - 16 hour (AID 1224888). Also: nearly all actives have a fitted effect of over 35% in size. Also: potency is read from the fitted curve at half-maximal effect. In outline: (§3)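 Cytotoxicity was tracked continuously in HEK293 cells by a DNA-binding dye excluded from viable cells. Compounds were transferred in DMSO 5 h after seeding; fluorescence was recorded at intervals up to 40 h.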
Assay [19] can be described thus: qHTS assay to identify small molecule phospholipidosis (PLD) inducers (AID 1259344; active = well fitted curve in the direction sought with a large enough effect; an effect the other way counts as inactive or inconclusive). In outline: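 HepG2 cells on collagen I, attached 4 h at 37 C, were co-treated with compound and LipidTOX Red dye for 24 h at 37 C, then fixed with paraformaldehyde plus Hoechst 33342 and imaged by high-content microscopy for phospholipid accumulation.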
A short description of assay [20]: A CellTox Green Cytotoxicity Assay to monitor cytotoxicity in HEK293 cells - 8 hour (AID 1224884). Also: nearly all actives have a fitted effect of over 35% in size. In outline: as §3

Sequence of Androgen receptor (Homo sapiens) (P10275 whole entry, looked up): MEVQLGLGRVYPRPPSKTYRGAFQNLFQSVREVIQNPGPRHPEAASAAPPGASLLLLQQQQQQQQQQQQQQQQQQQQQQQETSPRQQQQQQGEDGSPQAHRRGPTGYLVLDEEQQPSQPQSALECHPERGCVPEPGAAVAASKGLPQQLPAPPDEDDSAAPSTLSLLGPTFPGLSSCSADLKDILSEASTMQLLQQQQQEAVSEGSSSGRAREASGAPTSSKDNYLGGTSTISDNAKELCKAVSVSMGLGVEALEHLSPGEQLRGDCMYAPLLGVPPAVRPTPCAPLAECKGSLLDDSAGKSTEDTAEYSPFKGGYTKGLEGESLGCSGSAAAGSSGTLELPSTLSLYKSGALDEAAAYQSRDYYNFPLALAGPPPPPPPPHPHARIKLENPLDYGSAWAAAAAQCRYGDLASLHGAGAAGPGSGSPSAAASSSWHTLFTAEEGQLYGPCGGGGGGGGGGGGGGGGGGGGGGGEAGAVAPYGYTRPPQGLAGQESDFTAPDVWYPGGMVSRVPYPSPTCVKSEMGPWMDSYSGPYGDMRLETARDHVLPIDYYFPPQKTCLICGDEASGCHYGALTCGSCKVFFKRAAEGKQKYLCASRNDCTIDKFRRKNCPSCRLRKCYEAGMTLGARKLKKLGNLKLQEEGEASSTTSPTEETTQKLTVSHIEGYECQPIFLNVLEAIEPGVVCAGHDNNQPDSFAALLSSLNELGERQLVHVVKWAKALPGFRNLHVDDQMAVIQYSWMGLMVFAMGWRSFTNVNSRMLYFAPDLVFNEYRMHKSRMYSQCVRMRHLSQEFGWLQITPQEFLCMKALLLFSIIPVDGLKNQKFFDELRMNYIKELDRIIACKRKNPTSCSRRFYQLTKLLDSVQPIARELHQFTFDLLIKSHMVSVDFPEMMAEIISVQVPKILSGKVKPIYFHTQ
Sequence of Estrogen receptor (Homo sapiens) (P03372 whole entry, looked up): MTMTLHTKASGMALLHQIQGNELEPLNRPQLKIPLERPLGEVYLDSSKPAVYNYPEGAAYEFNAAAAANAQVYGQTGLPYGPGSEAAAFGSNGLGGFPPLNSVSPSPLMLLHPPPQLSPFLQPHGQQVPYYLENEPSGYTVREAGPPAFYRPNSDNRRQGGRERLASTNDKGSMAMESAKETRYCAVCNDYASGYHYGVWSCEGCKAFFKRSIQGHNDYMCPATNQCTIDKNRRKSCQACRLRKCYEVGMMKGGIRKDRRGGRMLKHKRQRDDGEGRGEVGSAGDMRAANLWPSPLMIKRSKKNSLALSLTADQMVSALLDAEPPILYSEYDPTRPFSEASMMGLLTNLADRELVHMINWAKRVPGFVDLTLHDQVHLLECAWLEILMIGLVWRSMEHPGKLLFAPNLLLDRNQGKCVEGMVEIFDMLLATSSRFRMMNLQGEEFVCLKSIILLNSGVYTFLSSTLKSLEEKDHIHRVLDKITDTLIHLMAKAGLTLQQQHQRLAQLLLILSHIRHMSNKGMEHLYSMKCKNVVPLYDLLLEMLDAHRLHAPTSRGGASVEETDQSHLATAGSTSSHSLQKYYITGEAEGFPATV

Turning to `CC1(C)C(=O)N(CO)C(=O)N1CO`, the Potency entry in [1], in assay [2], in assay [3], in assay [4], in assay [5] and in assay [6] was “inactive” throughout. Further, the Potency result in [7], in assay [8], in assay [9], in assay [10], in assay [11] and in assay [12] was “inactive” throughout. Moreover, the Potency entry in assay [13], in assay [14], in [15] and in assay [16] was “inactive” each time.

As for `CCCCCCCCCC(=O)N(C)C`, the Potency entry in assay [1], in assay [2], in assay [3], in assay [4], in [5] and in assay [6] was “inactive” in each case. In addition, the Potency entry in assay [7], in assay [8], in [9], in assay [12], in assay [13] and in [14] was “inactive” in each case. Also, the Potency entry in assay [15] was “inactive”.

Turning to `CCCCCCCCCCCCN(CCO)CCO`, the Potency result in assay [1], in assay [11], in assay [12] and in [15] was “inactive” throughout. In addition, the Potency in assay [2] is 17.3 µM (active); in assay [3] it was 48.8 µM (active); in assay [4] it was 43.5 µM (active); in [9] it was 60.9 µM (active); in assay [17], 48.4 µM (active); in assay [16], 21.6 µM (active).

With `CC(C)(C)c1cc(/C=C2\SC(=N)NC2=O)cc(C(C)(C)C)c1O`, the Potency result in assay [1], in assay [6], in assay [9], in assay [11], in [12] and in [13] was “inactive” throughout. Moreover, the Potency result in assay [14] and in assay [15] was “inactive” each time. Further, the Potency in assay [2] is 43.6 µM (active); in assay [4], 49 µM (active); in assay [7], 49 µM (active).

In the case of `CCc1c(C(=O)O)c(=O)cnn1-c1ccc(Cl)cc1`, the Potency result in assay [1], in assay [2], in [3], in assay [4], in assay [5] and in assay [18] was “inactive” each time. The Potency entry in [6], in assay [7], in assay [9], in [10], in [11] and in assay [12] was “inactive” in each case. Further, the Potency result in assay [13], in [14], in assay [15] and in assay [16] was “inactive” each time.

On to `CCOC(=O)C1=C(C)NC(C)=C(C(=O)OCC)C1c1ccccc1/C=C/C(=O)OC(C)(C)C`, for which the Potency entry in [1], in [2], in assay [4], in assay [5], in assay [18] and in [7] was “inactive” each time. Besides, the Potency result in [8], in assay [9], in assay [19], in [11] and in assay [15] was “inactive” throughout. Moreover, the Potency in assay [6] was 3.38 µM (active); in assay [17], 23.7 µM (active); in assay [14] it was 29.8 µM (active); in assay [16], 29.8 µM (active).

Take `CCC(C)c1ccccc1` (stereo not given): the Potency entry in assay [1], in assay [20], in assay [3], in assay [4], in assay [5] and in [18] was “inactive” throughout. For the same molecule, the Potency result in [6], in assay [7], in [8], in assay [9], in assay [17] and in assay [10] was “inactive” in each case. The Potency result in assay [11], in assay [12], in assay [14], in assay [15] and in assay [16] was “inactive” each time.

For the molecule `CCCCCCCCCCOCC(O)CN` (stereo not given), the Potency entry in [1], in assay [10], in assay [11], in [14] and in [15] was “inactive” each time. In addition, the Potency in assay [2] is 13.4 µM (active); in [3], 16.9 µM (active); in assay [4], 23.9 µM (active); in assay [5], 23.9 µM (active); in assay [18], 26.8 µM (active); in assay [7], 26.8 µM (active). Also, in [16], the Potency is 11.9 µM (active).
